Experimental findings from PubChem BioAssay AID1918990 (ICCB-Longwood Screening Facility, Harvard Medical School, 2023) are described below.

Each structure is given as a SMILES string. Among all 29,000 compounds or so, about 85 (0.3%) were called active.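 The calls were made as follows: active = replicate mean overnight rise in green fluorescent reporter signal, 3 or more SD over negative controls; inactive = the rest.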 What follows is part of a selection rich in actives, with near analogues and random picks from the rest. Square brackets hold non-standard residues; d marks the D form. Side chains are listed from the residue outwards. Peptide text beside a SMILES is read from it. * marks the point of attachment. X1 = CCC(C)C(N)C1=NC(C(=O)*)CS1; Orn = NCCC[CH](N)C(=O)O

The assay can be described thus: activators of Burkholderia fixLJ two-component system, primary screen, B. multivorans, GFP reporter (AID 1918990). To be noted: B. multivorans fixK-promoter GFP reporter, 18 h; hits give high values.
On to `Cn1c(=O)nc2n(-c3ccc(Br)cc3)c3cccc(Cl)c3cc-2c1=O`, for which the z-score is -1.2 (inactive).

Regarding `COc1ccc(CNC(=O)Cn2nnc(-c3ccc(S(C)(=O)=O)cc3)n2)cc1`, the z-score is 0.3 (inactive).

As for `CCCC(=O)Nc1cc2nn(-c3ccccc3)nc2cc1C`, the z-score was -0.72 (inactive).

As to `Cc1ccc(N2CC(C(=O)Nc3ccc(N(C)C)cc3)CC2=O)cc1Cl` (stereo not drawn), the z-score is 0.09 (inactive).

For the compound `CN(C)C(=O)N1CCC(C(=O)NC2COCC2Cc2ccncc2)CC1` (stereo not drawn), the z-score is -2.62 (inactive).

For `CCOC(=O)c1c(NC(=O)COc2cc(C)ccc2C(C)C)sc(C)c1C`, the z-score was -0.34 (inactive).

In the case of `CC(NC(=O)N1CCCN(C(=O)C(F)(F)F)CC1)c1ccc(Cl)cc1` (stereo not drawn), the z-score is 0.97 (inactive).

For `CCc1ccccc1NS(=O)(=O)c1ccc2nc(-c3ccccc3)[nH]c2c1`, the z-score is -1.16 (inactive).

In the case of `COc1cc2c(=O)c(S(=O)(=O)c3ccc(C(C)C)cc3)cn(Cc3ccccc3C)c2cc1OC`, the z-score is 0.3 (inactive).

With `Cc1ccn2c(Nc3ccc4c(c3)OCCO4)c(-c3ccc(C)s3)nc2c1`, the z-score is 0.86 (inactive).

Take `CC(=O)N1CCCCC1C(=O)Nc1cccc(-n2cccn2)c1` (stereo not drawn): the z-score was -4.62 (inactive).

As for `COCCN(CCOC)C(=O)c1ccc(-c2ncccc2Cl)cc1`, the z-score was 0.44 (inactive).

Consider `CC1CCC2(CC1)N=C(c1ccccc1)C(=O)N2CC(=O)Nc1ccc(F)c(Cl)c1` (stereo not drawn), for which the z-score is -1.75 (inactive).

For the compound `COc1cccc(CNC(=O)CCC(=O)N2CC3CCCN3c3ccccc32)c1` (stereo not drawn), the z-score was -0.45 (inactive).

For `COc1ccccc1CNC(=O)CCn1c(=O)c2ccccc2n(CC(=O)Nc2cccc(Cl)c2)c1=O`, the z-score was 0.27 (inactive).

As for `O=C(c1ccnc(CC2COc3ccccc3C2)c1)N1CCOCC1` (stereo not drawn), the z-score is 1.09 (inactive).

As to `COC(=O)c1ccc(NC(=O)c2cccc3c2C(=O)N(C2CCCCC2)C3)cc1`, the z-score was -0.11 (inactive).

As for `COc1ccc(OCCCn2c(C3CC(=O)N(c4ccc(F)cc4)C3)nc3ccccc32)cc1` (stereo not drawn), the z-score was 0.64 (inactive).

Consider `CCSC(C)C(=O)N1CCc2c(nc(-c3ccncc3)nc2N(C)C)C1` (stereo not drawn), for which the z-score was -1.6 (inactive).

For `COc1cc(NS(=O)(=O)c2cccs2)cc(OC)c1`, the z-score was -1.05 (inactive).

Consider `CC(C)c1ccc2oc(-c3cc(NC(=O)c4cccs4)ccc3Cl)nc2c1`, for which the z-score is 0.16 (inactive).

For `COc1cccc(NC(=O)C2CCN(c3cc(C)nc4c(-c5ccc(Cl)cc5)c(C)nn34)CC2)c1`, the z-score is -0.45 (inactive).

Consider `CCC(C)C(N)C1=NC(C(=O)NC(CC(C)C)C(=O)NC(CCC(=O)O)C(=O)NC(C(=O)NCCCCC2NC(=O)C(CC(N)=O)NC(=O)C(CC(=O)O)NC(=O)C(Cc3cnc[nH]3)NC(=O)C(Cc3ccccc3)NC(=O)C(C(C)CC)NC(=O)C(CCCN)NC2=O)C(C)CC)CS1` (stereo not drawn) (cyclo(DNK([Ile-Glu-Leu-X1])[Orn]IFH); configuration not given here), for which the z-score was -0.77 (inactive).

As to `CCOc1ccc2nc(N3CCC(C(=O)Nc4cc(C)ccc4C)CC3)sc2c1`, the z-score is -0.96 (inactive).

On to `O=C(c1ccc2c(c1)N(Cc1ccc(Cl)cc1)C(=O)c1ccccc1S2(=O)=O)N1CCCCC1`, for which the z-score was 0.84 (inactive).

Consider `Cc1cccc(NC(=O)C2CCCN2S(=O)(=O)c2cccc3nsnc23)c1C` (stereo not drawn), for which the z-score was 0.05 (inactive).

Consider `CC(C)c1nnsc1C(=O)Nc1ccc(CC(=O)NC2CC2)cc1`, for which the z-score is -0.11 (inactive).

Consider `CCn1cc(C(=O)N(C)Cc2ccccc2)c(=O)c2cc(S(=O)(=O)N3CCCCCC3)ccc21`, for which the z-score is -2.08 (inactive).

As for `CCCCOCC(=O)N1CCCC(c2ccn(CC(=O)O)n2)C1` (stereo not drawn), the z-score is -2.17 (inactive).

For the compound `COc1cccc(CNC(=O)c2cc(=O)[nH]c3ccc(S(=O)(=O)N4CCCCC4)cc23)c1`, the z-score is -0.5 (inactive).

As for `COCCCNC(=O)c1c(NC(=O)c2cc(=O)c3cc(C)c(C)cc3o2)sc2c1CCCC2`, the z-score was -0.42 (inactive).

Take `Cn1c(=O)c2c(nc(SCC(=O)Nc3ccc(F)cc3)n2Cc2ccccc2)n(C)c1=O`: the z-score was -1.14 (inactive).

In the case of `O=C(CCc1cccc(Cl)c1)NC1COCC1Cc1ccncc1` (stereo not drawn), the z-score was -0.84 (inactive).

With `C#CC(C)(CC)NC(=O)Cn1nnc(-c2ccc(OCc3c(F)cccc3Cl)cc2)n1` (stereo not drawn), the z-score was 0.9 (inactive).

For the compound `Cc1ccc(NC(=O)C(Cc2ccccc2)NS(=O)(=O)c2ccc3c(c2)oc(=O)n3C)cc1C` (stereo not drawn), the z-score is 0.54 (inactive).

`Cc1c(NC(=O)c2cc(=O)c3ccccc3o2)c(=O)n(-c2ccccc2)n1C`: the z-score is -0.69 (inactive).

Turning to `CS(=O)(=O)N1CCCn2nc(CNC(=O)CC3CCCC3)cc2C1`, the z-score is -0.69 (inactive).

With `CCCNC(=O)CCn1nc(-c2ccccc2)c2ccccc2c1=O`, the z-score is -2.63 (inactive).

On to `CN(CCNC(=O)CN1CCCC(c2ccccc2)C1)S(C)(=O)=O` (stereo not drawn), for which the z-score is 0.17 (inactive).

With `CCOc1ccccc1NC(=O)Cn1c(=O)n(Cc2ccco2)c(=O)c2sc3ccccc3c21`, the z-score is -1.53 (inactive).

As to `Nc1ccnc(N2CCCC(c3[nH]ncc3-c3ccc(F)cc3)C2)n1` (stereo not drawn), the z-score was -0.16 (inactive).

As for `CC(=O)c1c(C)n(S(=O)(=O)c2ccc(Cl)cc2)c2ccc(NS(=O)(=O)c3ccc(Cl)cc3)cc12`, the z-score is -0.71 (inactive).

For `CCN1CCc2nc3sc(C(=O)Nc4ccccc4OC(F)(F)F)c(N)c3cc2C1`, the z-score is -0.04 (inactive).

In the case of `COc1ccccc1CNC(=O)CCCn1c(=O)c2ccccc2n(CC(=O)Nc2ccc(C)cc2Cl)c1=O`, the z-score was -1.06 (inactive).

With `COc1cc(OC)c(NC(=O)c2c3c(nn2C)-c2ccccc2SC3)cc1Cl`, the z-score was 1.42 (inactive).

On to `c1ccc(-c2noc(CCn3ccnc3-c3cnsc3)n2)nc1`, for which the z-score is 0.47 (inactive).

For `Cc1ccc(-n2nc(CO)c(C(=O)NCCc3ccccc3)n2)cc1`, the z-score was -0.78 (inactive).

As to `CC(C)(C)NC(=O)CSc1nc(-c2ccc(F)cc2)cc(C(F)(F)F)n1`, the z-score was -1.55 (inactive).

For the compound `CC(C)S(=O)(=O)c1oc(-c2ccc(F)cc2)nc1S(=O)(=O)c1ccc(F)cc1`, the z-score was -3.54 (inactive).

In the case of `CCOc1ccc(NC(=O)c2cnn(-c3ccccc3)c2-n2cccc2)cc1`, the z-score is 0.15 (inactive).

Regarding `COCCCCCC(=O)N1CC(O)C(Cc2cnccn2)C1` (stereo not drawn), the z-score is 0 (inactive).

With `COc1ccccc1CNC(=O)Cn1nccc1C1CCCNC1` (stereo not drawn), the z-score is 0 (inactive).

Regarding `CCC(=O)N1CCc2cc(S(=O)(=O)CCC(=O)N3CCN(c4ccccc4F)CC3)ccc21`, the z-score was -1.64 (inactive).

With `Cn1c(=O)c2sccc2n2c(CCC(=O)NCc3ccccc3Cl)nnc12`, the z-score was -0.54 (inactive).

As to `O=S(=O)(NCC(c1ccccc1)N1CCc2ccccc21)c1ccccc1` (stereo not drawn), the z-score is -0.54 (inactive).

Turning to `CCn1c(=O)c(=O)n(CC)c2cc(N3CCCCC3)c(NC(=O)c3cccc(F)c3)cc21`, the z-score was 0.36 (inactive).

On to `CCOc1ccc(N2CC(c3nc4ccccc4n3CCOc3ccc(OC)cc3)CC2=O)cc1` (stereo not drawn), for which the z-score was -4.05 (inactive).

As to `COC(=O)c1ccc(N2CCN(C(=O)c3csc(C)n3)CC2)cc1`, the z-score is -0.55 (inactive).

As for `CCOC(=O)c1cnc2c(C)cc(C)cc2c1Nc1ccc(N2CCOCC2)cc1`, the z-score was -0.2 (inactive).

Take `CCN(C(=O)Cn1cnc2sc(C)c(S(=O)(=O)N3CCN(c4ncccn4)CC3)c2c1=O)c1ccccc1F`: the z-score is -2.69 (inactive).

Consider `CCn1c(=O)c(=O)n(CC)c2cc(N3CCCCC3)c(NC(=O)c3ccc(Cl)cc3)cc21`, for which the z-score is 15.3 (active).

Consider `CCC1CCCCN1S(=O)(=O)c1ccc(NC(=O)c2cc(=O)c3ccccc3o2)cc1` (stereo not drawn), for which the z-score was -1.59 (inactive).

Turning to `COc1cccc(-c2nc(CS(=O)(=O)CC(=O)NCCc3ccc(OC)c(OC)c3)c(C)o2)c1`, the z-score is -0.64 (inactive).

With `COc1cccc(OCc2cc(C(=O)N(C)Cc3nncn3C)n[nH]2)c1`, the z-score is -1.49 (inactive).

As to `COCCN(CC=Cc1ccccc1)Cc1ccc2nonc2c1`, the z-score was 0.18 (inactive).

On to `Cc1ccc(C(=O)NCCc2nc(N)cc(=O)[nH]2)n1C(F)F`, for which the z-score is -0.52 (inactive).

On to `Cn1c(C2CCN(C(=O)CSc3nnc(N)s3)CC2)nc2ccccc21`, for which the z-score is 0.47 (inactive).

Take `COc1cccc(CNC(=O)C2CCC(CNS(=O)(=O)c3cccs3)CC2)c1` (stereo not drawn): the z-score is -0.11 (inactive).

`COc1ccc(C2=NC(c3ccncc3)=Nc3ccc(Br)cc3N2)cc1`: the z-score is -0.81 (inactive).

For the compound `CCC(=O)N1CCc2cc(Br)cc(S(=O)(=O)CCC(=O)N3CCN(c4ccc(F)cc4)CC3)c21`, the z-score was 3.68 (active).

For the compound `CCOC(=O)c1ccc(N2C(=O)c3n[nH]c(C)c3C2c2ccc(O)c(OC)c2)cc1` (stereo not drawn), the z-score is -1.68 (inactive).

Regarding `CC(=O)c1ccc(N2CCN(c3nc4c(S(=O)(=O)c5ccccc5)nnn4c4ccc(Cl)cc34)CC2)cc1`, the z-score was 0.23 (inactive).

As to `Cn1ccnc1C(O)c1cc2n(n1)CCN(Cc1cccc(Cl)c1)C2` (stereo not drawn), the z-score is 0.34 (inactive).

Consider `Cc1ccc(NC(=O)NC(C)c2c(-n3cccc3)sc(C)c2C)c(C)c1` (stereo not drawn), for which the z-score is -1.6 (inactive).

With `COc1cc(Br)cc2cc(S(=O)(=O)c3ccccc3)c(=O)oc12`, the z-score was -0.19 (inactive).

As for `CN(C)C1CN(Cc2cnc(-c3ccc(Cl)cc3)nc2)CC1O` (stereo not drawn), the z-score is -0.39 (inactive).

Regarding `CC(C)CC(=O)C1CCCN(C(=O)c2ccc(N3CCC(O)CC3)nc2)C1` (stereo not drawn), the z-score was 0.49 (inactive).

`Cc1ccc(C)c(N2CCN(C(=O)CN3C(=O)COc4ccc(S(=O)(=O)N5CCCCCC5)cc43)CC2)c1`: the z-score was -0.13 (inactive).

For the compound `Cc1nn(-c2nc(-c3ccccc3)cc(C(F)(F)F)n2)c(C)c1Cl`, the z-score was -0.93 (inactive).

Regarding `CC1CCCCN1Cc1c(O)ccc2c(=O)c(-c3cccc(Cl)c3)c(C(F)(F)F)oc12` (stereo not drawn), the z-score is -3.67 (inactive).

Consider `COc1ccc(-c2noc(CSc3nc(C)cc(=O)[nH]3)n2)cc1OC`, for which the z-score is -1.97 (inactive).

`CN1C(=O)c2[nH]nc(-c3ccc(F)cc3)c2C1c1ccccn1` (stereo not drawn): the z-score was 0.33 (inactive).

As to `COC(=O)c1c(NC(=O)c2cc(=O)c3c(C)cc(C)cc3o2)sc2c1CCCC2`, the z-score was -1.12 (inactive).
